# According to the supplement of paper PMC6555819:
# Tested on: VDR:RXRa (NR concentration 270 nM, RXRa partner concentration 90 nM)
# Assay: PBM binding z-score (relative to random genomic background probes); higher = stronger binding; sequences stand for … in GC…GCGATTGACAGCGTAGAATGAAGG
# Method: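 Protein-binding microarray (Agilent 4x180K custom design, double-stranded 60-nt probes: 5' GC cap, 34-nt variable region, 24-nt constant primer region; full probe sequence given). Purified or IVT nuclear receptor:RXRα heterodimers (3:1 NR:RXRα, mostly 270:90 nM) or homodimers were incubated for 1 h in PBS with 2% milk and no ligand, then detected with Alexa488 antibodies. Fluorescence from o1-orientation probes (~5 replicates averaged) was converted to z-scores against 500 random hg19 background probes. Variable regions are seed direct-repeat (DR0–DR5) sites, all their single-nucleotide variants and half-site ablations.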
row,Sequence,PBM binding z-score
1,GCATATAGGTAATACAAAGTGAAAGTCCGATTGT,-0.024
2,GGAACTAGGGCAAGTTGATAGCAGAGTTTGATGG,-0.183
3,TCTAGTTGTTCAAAGGTCACACACTCGAAATGCG,4.95
4,TCATATAGGTAAAGGTGAAAGTTGAACGATATGA,1.58
5,GCTCGGAGGACAAGGTCAGACCTTTGTCCGTAGA,1.97
6,AGAATGAGGTTATACGTAGATCAGGGAGGAAAGT,1.33
7,GTACCAAGTTGAATAGGTCGTTGATGAGTAGGCG,0.387
8,GCTATTAGTTGAAAGGTCAACCGAATGATTCTCG,4.71
9,AGAACGAGGGCACGCTGAGTTGATAGCGGAGTAG,2.13
10,GCGACTGGGGCATCAGCAGGTTACCCTAACTTAA,-0.249
11,ACTAGCAGGCCAAGGGTCACTCATGATTAGTCCG,2.64
12,TCTTGTAGATCAACAGGTTAAGAAAGCTGGCCAA,0.855
13,TAGCCTAGGTCATGCGTGCCAGTATAGTGTCGGC,2.31
14,TCTATAAGTTGATTAGGGCAACCGAAACAGCGGA,0.463
15,ATCGAAAGGTCGTAAGGTGAGTATACAGAAAGGC,3.26
16,TCGAGTAGGTTACCAATGGGGCATACAGCTTTCT,0.221
17,CAAGCTAGGTCACAGAGGTCAAAGTCCGTGCGTA,8.14
18,CGTCCAAGGTCATAGGAGGTCTGTGAAGACAGAT,4.72
19,CGTCCAAGGTCATTGCTAGGTCAGTGAAAGCATT,5.53
20,GCTTGTAGATCAAGGTCAAGAAAGACTAAGCTAA,2.67

row,Sequence,PBM binding z-score
1,GGAACGAGGGCATTGGAGTTGATAGCATGGCGAT,2.6
2,ATCTCTAGGTAAGACTCAGTTCAGTGATGAACGC,0.927
3,CCAGACAGGTGAAAAGTAACTCAGTCTGGTACGC,0.113
4,AAACCAAGGTGATCGTGAGGTCGTTGATACTAAC,3.21
5,CCTTACGGGTCACTCACAGGTTATAGCATTTGGA,3.6
6,TCTAGTTGGTCAAAGGTCGCACACTCGAAATGCG,3.18
7,CCTCTTAGTTGACCATAAGGGCAACCGAAGCTCG,0.969
8,TCTAGTTGGTCAAAGGTCCCACACTCGAAATGCG,1.12
9,GTACCAAGGTGAATAGGTCGTTGGTGAGTAGGCG,0.678
10,TGTCAAAGTTCAAAGGTAACGTCAGTATCCACAC,5.11
11,AATACATGGTCATCGTAGGCCAGAGTACGCACAG,0.347
12,CGAACTAGGTCATTGACAGGTCAGTGAATAGTAA,3.9
13,ATTGAAAGGTCGAAGGTGAGTATACCCACCCGAA,3.13
14,CGAACTAGATCATCCAGGACAGTGAATACATTGA,0.286
15,ATCGAAAGGTCGAGGTGAGTATTGAGAAAGGGAA,2.46
16,CATAGCAGGCCAGGGTCACTCAAGCATTTCGCTT,2.92
17,GGAACGAGGGCAAGTTGGTAGCAGAGTTTGATGG,1.03
18,AGAGCGAGGGCAATGAGTTGATAGCACGGGTGGC,4.97
19,ATCGAGAGGTCGACGAGGTGAGTATACACCGTTT,4.87
20,ACTTACGGGTCAACGAGGTTATAGCACGCGTATA,7.63
